Here are results for 51 compounds from PubChem BioAssay AID589 (National Center for Advancing Translational Sciences (NCATS), 2007).

“And” between values parts separate entries of the source, which are not always exact repeats. Identical values can stand only once. The campaign covered roughly 59,000 compounds. About 6,200 (11%) were called active. Not shown: some 9% with an inconclusive outcome. Rule as the data show it: active = max dye-equivalent concentration above about 10 nM; inconclusive = mostly about 1.1 nM to 9.6 nM; inactive = weaker than that. This excerpt belongs to a sample that is enriched for actives.

The nature of the assay: qHTS Assay for Spectroscopic Profiling in 4-MU Spectral Region. The conditions noted are these: compound autofluorescence, 340/450 nm, 4-MU equivalents; active compounds read high. The gist of the method: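 Compounds in 100 mM Tris, pH 8.0, incubated 15 min at room temperature, then fluorescence read at 340 nm excitation/450 nm emission. Signal converted to 4-MU dye-equivalent concentration using an on-plate six-point 4-MU standard curve.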
A general note: qHTS replaces the single test concentration by a dilution series.
Consider `C=CCOc1ccc(/C=N/n2cncn2)cc1OC`, for which the max dye-equivalent concentration result is “inactive”.
As for `CCOC(=O)N1CCN(CC(=O)Nc2cc(C)nn2-c2nc3ccccc3s2)CC1`, the max dye-equivalent concentration result is “inactive”.
Take `CC(C)n1c(SCC(=O)Nc2ccccc2N2CCCCC2)nc2c1c(=O)n(C)c(=O)n2C`: the max dye-equivalent concentration entry was “inactive”.
With `O=C(O)C1CCCN1S(=O)(=O)c1ccc2c(c1)CCC2` (stereo unspecified), the max dye-equivalent concentration entry was “inactive”.
In the case of `COC(=O)CNS(=O)(=O)c1ccc(Cc2ccc(S(=O)(=O)NCC(=O)OC)cc2)cc1`, the max dye-equivalent concentration entry is “inactive”.
With `CCOc1ccc(Nc2oc(Cc3ccccc3)nc2C#N)cc1` the entry was “inactive”; with `COc1c(C)c2c(c(O)c1C/C=C(\C)CCC(=O)O)C(=O)OC2`, 7e-08 M (active) and 1.5e-08 M (active).
For the compound `CCOC(=O)CCc1c(C)c(C#N)c2[nH]c3ccccc3n2c1=O`, the max dye-equivalent concentration was 5.3e-06 M (active).
`Cc1cnc(CNc2ncncc2-c2ccccc2Cl)cn1`: the max dye-equivalent concentration result is “inactive”.
As for `COCC(=O)N1CCC2(CCCN(c3ccccc3)C2)CC1`, the max dye-equivalent concentration result was “inactive”.
With `Cc1cc(C)c2nc(SCCC#N)nc(C)c2c1` the entry was “inactive”; with `O=C(Oc1ccc2c(c1)CCC2)N1CCOCC1`, “inactive”; with `C=CCn1c2ccccc2c2nnc(SC(CC)C(=O)Nc3nc(C)c(C(=O)OCC)s3)nc21` (stereo unspecified), 4.6e-08 M (active).
With `Cc1cc2c(=O)n(C)c(SCC(=O)c3cc4ccccc4o3)nc2s1` the entry was “inactive”; with `Cc1noc(C)c1-c1nccc(N2CCOCC2)n1`, “inactive”.
With `CC[C@]1(O)C[C@@H]2CN(CCc3c([nH]c4ccccc34)[C@@](C(=O)OC)(c3cc4c(cc3OC)N(C)[C@H]3[C@@](O)(C(=O)OC)[C@H](OC(C)=O)[C@]5(CC)C=CCN6CC[C@]43[C@@H]65)C2)C1` the figure was 4.7e-08 M (active); with `Cn1cc(-c2nc3cnc(N4CCNCC4)nc3n(CCc3ccccc3)c2=O)c2ccccc21`, “inactive”; with `CCn1c(SCC(=O)NCC2CCCO2)nc2cc(S(=O)(=O)N3CCCCC3)ccc21` (stereo unspecified), “inactive”.
In the case of `Cc1nn(Cc2ccccc2)c(Cl)c1C(=O)OC1CCOC1=O` (stereo unspecified), the max dye-equivalent concentration entry is “inactive”.
`O=C(CN(CC1CCCO1)C(=O)CNS(=O)(=O)c1ccccc1)NCc1ccccc1` (stereo unspecified): the max dye-equivalent concentration result is “inactive”.
On to `COc1ccc2[nH]cc(CCNc3nc(-c4cccc(NS(C)(=O)=O)c4)nc4ccccc34)c2c1`, for which the max dye-equivalent concentration entry was “inactive”.
For `c1csc(CN2CCN(Cc3cccs3)C2c2cccs2)c1`, the max dye-equivalent concentration entry is “inactive”.
`Cc1nn(-c2ccccc2)c2c1C(=O)NC(=O)C(C)(C)C2`: the max dye-equivalent concentration result is “inactive”.
In the case of `O=c1[nH]c(-c2cccs2)nc2ccccc12`, the max dye-equivalent concentration entry was “inactive”.
Take `CCc1nc2ccccc2n(CCOCCOCCn2c(=O)c(CC)nc3ccccc32)c1=O`: the max dye-equivalent concentration was 3.4e-08 M (active).
For `O=C(Nc1cccc2c1CCCC2)C1CCN(C(=O)NC2CCCCC2)CC1`, the max dye-equivalent concentration result is “inactive”.
Take `CCSc1nc(=S)n(CC)c(C)c1C(C)=O`: the max dye-equivalent concentration result was “inactive”.
With `O=C1CC2(CCCCC2)Oc2ccc(OCC(=O)N3CCOCC3)cc21` the figure was 1.2e-06 M (active).
With `Cc1cc2c(cc1C)NC(c1ccccn1)C1=C(CC(C)(C)CC1=O)N2` (stereo unspecified), the max dye-equivalent concentration entry was “inactive”.
Under `CCOC(=O)N1CCN(CC(=O)c2ccc3c(c2)CCN3)CC1` stands 1.2e-08 M (active); under `Cc1cc(C(=O)CC#N)c(C)n1CC(F)(F)F`, “inactive”; under `COc1ccccc1Nc1ncnc2c1oc1ccccc12`, 7.3e-08 M (active).
Regarding `CC(C[N+](C)(C)C)OC(N)=O` (stereo unspecified), the max dye-equivalent concentration result was “inactive”.
Under `N#CC1=C(N)C(C#N)(C#N)[C@H](c2ccsc2)[C@H]2COCC=C12` stands 1.3e-08 M (active); under `O=C(OCCN1CCOCC1)C1(c2ccccc2)CCCCC1`, “inactive”; under `COc1c(F)c(F)c(-c2csc(N)n2)c(F)c1F`, 1.5e-08 M (active).
With `Cc1ccccc1S(=O)(=O)Cc1ccc(C(=O)NCCN2CCCCC2C)o1` (stereo unspecified) the entry was “inactive”; with `CC1(C)CC(=O)NC=C(c2ccccc2)C1`, “inactive”.
With `O=C(CSc1nnc(-c2cnccn2)n1Cc1ccco1)c1ccc(Cl)c(Cl)c1` the entry was “inactive”; with `COc1cccc(Nc2ncc3ncc(=O)n(C4CC4)c3n2)c1`, “inactive”.
In the case of `Cn1cccc1C(=O)Nc1nccs1`, the max dye-equivalent concentration entry was “inactive”.
For `COc1ccccc1-c1c(C)nn2c(C)c(C(C)=O)cnc12`, the max dye-equivalent concentration result is “inactive”.
Under `COc1ccc(OC)c(S(=O)(=O)Nc2ccccc2F)c1` stands 6.6e-08 M (active).
With `CS(=O)(=O)c1ccc2nc(NC(=O)CN3CCCCCC3)sc2c1` the entry was “inactive”.
Take `O=C(O)[C@H](CCc1ccccn1)c1ccccc1`: the max dye-equivalent concentration entry was “inactive”.
In the case of `O=C(Nc1ccc(NC(=O)c2cccs2)cn1)c1ccco1`, the max dye-equivalent concentration result was “inactive”.
With `COc1ccc(C(=O)CSc2nnc(COc3ccccc3)n2Cc2ccco2)cc1` the entry was “inactive”.
Under `COc1ccc(Cc2nnc(NS(=O)(=O)Cc3ccccc3)s2)cc1` stands “inactive”; under `CC1(C)Cc2c(sc3nc4n(c(=N)c23)CCCCC4)CO1`, “inactive”.
Under `COc1cc(C2C(C#N)=C(C)NC3=C2C(=O)CC(C)(C)C3)ccc1O` (stereo unspecified) stands 1.3e-08 M (active).
For the compound `CCOC(=O)CCc1c(C)c2ccc(OCc3nn[nH]n3)c(C)c2oc1=O`, the max dye-equivalent concentration was 2.4e-08 M (active).
